The text below walks through data of PubChem BioAssay (NCATS).

Each structure is given as a SMILES string. Where “and” joins values, the source holds several entries; their conditions need not be identical. Identical values can stand only once. Records with an inconclusive call do not appear. Calls of active or inactive are those of the source. Peptide text beside a SMILES is read from it.

The first experiment is described as follows: qHTS Assay for Lipid Storage Modulators (AID 1519). Conditions: Drosophila S3 cells, BODIPY lipid droplet/cell ratio, laser cytometry; measured here: lipid channel max response; cells loaded with oleic acid. Summed up:
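Cells seeded at 5,000 per well were treated with compounds over a concentration series and loaded with oleic acid (400 uM, as added). Lipid droplet fluorescence (488 nm excitation, 500-530 nm channel) was read by laser-scanning cytometry and normalized to 20 uM Triacsin C.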
For the compound `CC1=C(/C=C/C(C)=C/C=C/C(C)=C/C=C/C=C(C)/C=C/C=C(C)/C=C/C2=C(C)C(=O)CCC2(C)C)C(C)(C)CCC1=O`, the max response came out at 28.3%. Same read-out and setting: for `CC(=O)N[C@@H](CC(=O)O)C(=O)N[C@@H](CCC(=O)O)C(=O)O` (Ac-Asp-Glu-OH) the value was -7.7% and 26.3%; for `Cc1cc(C(=O)NNCc2ccccc2)no1`, -16.7%; for `NC(=O)c1ncn(C2OC(CO)C(O)C2O)n1` (stereo not drawn), 12.6%. Still for that read-out and setting: with `O=c1ccn([C@@H]2O[C@H](CO)[C@@H](O)[C@H]2O)c(=O)[nH]1` the figure was -5.71%; with `CC1(C)S[C@@H]2[C@H](NC(=O)Cc3ccccc3)C(=O)N2[C@H]1C(=O)O`, 2.53%; with `Cc1cn([C@H]2C[C@H](O)[C@@H](CO)O2)c(=O)[nH]c1=O`, -24.4%. The same measure, in the same setting: with `CC(C)(C)C(=O)OCOC(=O)[C@@H]1N2C(=O)[C@@H](N=CN3CCCCCC3)[C@H]2SC1(C)C` the figure was -6.96%. As to `CC[N+](C)(C)Cc1ccccc1Br`, the max response is 2.06% and 57.4%. On the same count and under the same terms, for `CCN(CC)Cc1cc(Nc2ccnc3cc(Cl)ccc23)ccc1O` the value was -20.7%; for `OCc1ccccc1O[C@@H]1O[C@H](CO)[C@@H](O)[C@H](O)[C@H]1O`, -16.3%.

For `CN1Cc2c(N)cccc2C(c2ccccc2)C1` (stereo not drawn), the max response is 9.26%.

Take `C=CCSSSCC=C`: the max response turned out to be 3.63%. On the same count and under the same terms, with `CCOc1ccc2c(c1)C(C)=CC(C)(C)N2` the figure was -29.2%; with `CN=C(NC#N)Nc1ccc(C2=NNC(=O)C[C@@H]2C)cc1`, -20.4%. Still for that read-out and setting: for `CCCC(=O)Nc1ncnc2c1ncn2[C@@H]1O[C@@H]2COP(=O)(O)O[C@H]2[C@H]1OC(=O)CCC` the value was -6.01%; for `CCC(=O)NCCC1CCc2ccc3c(c21)CCO3` (stereo not drawn), 23.8%. Still for that read-out and setting: with `CCCC(=O)Nc1ncnc2c1ncn2C1OC2COP(=O)(O)OC2C1OC(=O)CCC` (stereo not drawn) the figure was 29.9%. In the case of `C[C@@H]1CCC2[C@@H](C)[C@@H](O)O[C@@H]3O[C@@]4(C)CC[C@@H]1[C@@]23OO4` (stereo partly drawn), the max response was 15.2%. Still for that read-out and setting: for `CC1(C)S[C@@H]2[C@H](NC(=O)[C@@H](NC(=O)N3CCNC3=O)c3ccccc3)C(=O)N2[C@H]1C(=O)O` the value was -11.6%. Same read-out and setting: with `CC1=C(/C=C/C(C)=C/C=C/C(C)=C/C=C/C=C(C)/C=C/C=C(C)/C=C/C2=C(C)CCCC2(C)C)C(C)(C)CCC1` the figure was 17%; with `Cc1c(C)c2c(c(C)c1O)CC[C@@](C)(CCC[C@@H](C)CCC[C@@H](C)CCCC(C)C)O2`, -0.999%.

For `Nc1c(Br)cc(Br)cc1CNC1CCC(O)CC1` (stereo not drawn), the max response is -3.94% and 15.7%. On to `Oc1cc(O)c2c(c1)OC(c1ccc(O)c(O)c1)C(O)C2` (stereo not drawn), for which the max response is 12.7%. The same measure, in the same setting: for `Cc1c(C)c2c(c(C)c1O)CC[C@@](C)(CCC[C@H](C)CCC[C@H](C)CCCC(C)C)O2` the value was -14.3%; for `O=C(O)CN(CCN(CC(=O)O)CC(=O)O)CC(=O)O`, 6.6%.

The next experiment can be described thus: qHTS Assay for Identification of Small Molecule Inducers of Hypoxia Response (AID 2120; active means well fitted curve in the direction sought with a large enough effect in the signal ratio, with a control signal flat, not every such curve was filed as active; the % refers to the signal ratio; further: 0% is about no effect). Conditions: hypoxia response reporter cells, beta-lactamase ratio readout; series mostly up to 104 µM; activation: at the top concentration. A digest of the protocol: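 HRE-bla ME-180, 2500 cells/well, 0.5% dialyzed FBS medium; cpd titration, 17 h 37 degrees C; CCF4 2.5 h RT; Ex 405, Em 460/530 ratio -> %Activity, AC50.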
In the case of `CCCCCCCC/C=C\CCCCCCCC(=O)O`, the “activation” value was -0.595% (inactive).

As to `IC(I)I`, the “activation” value is 0.725% (inactive). Still for that read-out and setting: for `CC(C)=O` the value was -0.297% (inactive). As to `CC1=C2[C@@H]([C@H](C)CC[C@H]2/C=C(\C)C(=O)O)[C@H](O)C1`, the “activation” value is 0.202% (inactive). In the case of `CC(O)CO` (stereo not drawn), the outcome was inactive.

In the case of `O=S(=O)(O)O`, the result was inactive. For `CCCCC/C=C\C/C=C\CCCCCCCC(=O)O`, the “activation” value was 0.121% (inactive).

On to `CC1=C(/C=C/C(C)=C/C=C/C(C)=C/CO)C(C)(C)CCC1`, for which the “activation” value was 1.85% (inactive).

As for `CCOC(C)=O`, the “activation” value is 0.058% (inactive). With `CCCCCCCC(=O)O`, the result was inactive. `Nc1ccn([C@H]2CS[C@@H](CO)O2)c(=O)n1`: the “activation” value is -0.36% (inactive). Regarding `Cc1ccccc1`, the result was inactive.
